Tests used:
Test in all cases: DAPPL (digital affinity profiling via proximity ligation, sequencing); 10 mM Tris-HCl pH 7.5, 50 mM NaCl, 1 mM DTT, 4% glycerol, room temperature, 30 min; GST-TFs on glutathione beads, 16-mer random dsDNA library, 0.1% formaldehyde crosslink after washing; high values mean tight binding
FLI1 = biological target: T1, FLI1 (Homo sapiens, UniProt Q01543 1-452); settings: protein: recombinant; tags: N-terminal GST; dsDNA, one strand shown
T1 sequence: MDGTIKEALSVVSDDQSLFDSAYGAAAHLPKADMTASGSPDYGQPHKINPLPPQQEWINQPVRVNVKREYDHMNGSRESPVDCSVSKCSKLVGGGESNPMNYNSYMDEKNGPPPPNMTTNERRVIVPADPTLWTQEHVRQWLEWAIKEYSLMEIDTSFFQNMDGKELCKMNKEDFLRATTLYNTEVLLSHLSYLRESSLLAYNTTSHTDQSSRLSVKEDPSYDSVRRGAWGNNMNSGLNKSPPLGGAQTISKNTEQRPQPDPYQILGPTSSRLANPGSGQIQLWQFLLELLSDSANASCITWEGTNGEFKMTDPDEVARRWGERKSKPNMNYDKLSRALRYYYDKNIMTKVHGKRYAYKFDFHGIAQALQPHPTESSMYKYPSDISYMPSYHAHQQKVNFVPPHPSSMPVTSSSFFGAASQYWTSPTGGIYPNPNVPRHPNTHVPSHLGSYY
Method in brief: (§1)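 Pools of DNA-barcoded human transcription factors, expressed in yeast as GST fusions on glutathione beads and combined with a tag-only sample, were incubated with 200 nmole of a 16-mer random double-stranded DNA library. Incubation took 30 min at room temperature in Tris/NaCl/DTT/glycerol buffer and was followed by washing, 0.1% formaldehyde crosslinking, proximity ligation (BsaI/T4 ligase, 1 h, 37 °C), PCR amplification and sequencing on an Illumina NextSeq500. Binding signal is the ratio of a hexamer's read frequency for a factor to its frequency for the tag-only sample.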

ELK1 = biological target: T2, ELK1 (Homo sapiens, UniProt P19419 1-428); settings: protein: recombinant; tags: N-terminal GST; dsDNA, one strand shown
T2 sequence: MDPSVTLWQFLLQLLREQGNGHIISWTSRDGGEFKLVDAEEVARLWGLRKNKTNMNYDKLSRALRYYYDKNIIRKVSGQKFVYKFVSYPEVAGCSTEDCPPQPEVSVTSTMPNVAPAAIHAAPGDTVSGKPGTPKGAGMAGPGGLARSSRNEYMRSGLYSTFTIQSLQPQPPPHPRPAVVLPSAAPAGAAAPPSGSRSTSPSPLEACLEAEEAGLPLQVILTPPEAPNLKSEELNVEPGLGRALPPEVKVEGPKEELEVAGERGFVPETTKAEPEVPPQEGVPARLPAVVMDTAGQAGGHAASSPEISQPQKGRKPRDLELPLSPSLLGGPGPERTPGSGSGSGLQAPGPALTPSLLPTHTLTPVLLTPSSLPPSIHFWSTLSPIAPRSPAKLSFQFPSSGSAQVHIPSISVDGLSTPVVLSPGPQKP
Method in brief: as §1

GABPA = biological target: T3, GABPA (Homo sapiens, UniProt Q06546 1-454); settings: protein: recombinant; tags: N-terminal GST; dsDNA, one strand shown
T3 sequence: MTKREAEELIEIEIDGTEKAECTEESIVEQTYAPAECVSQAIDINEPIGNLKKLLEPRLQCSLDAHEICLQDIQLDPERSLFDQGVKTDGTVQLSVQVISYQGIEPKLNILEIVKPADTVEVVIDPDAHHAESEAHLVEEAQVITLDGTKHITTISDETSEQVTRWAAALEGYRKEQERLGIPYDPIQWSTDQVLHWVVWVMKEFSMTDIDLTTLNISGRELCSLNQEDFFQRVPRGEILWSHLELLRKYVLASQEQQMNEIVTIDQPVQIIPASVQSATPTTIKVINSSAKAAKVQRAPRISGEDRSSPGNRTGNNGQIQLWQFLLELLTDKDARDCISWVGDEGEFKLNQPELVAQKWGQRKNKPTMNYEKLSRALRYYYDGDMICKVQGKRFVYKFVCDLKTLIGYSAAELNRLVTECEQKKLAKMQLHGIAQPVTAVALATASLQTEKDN
Method in brief: as §1

ERG = biological target: T4, ERG (Homo sapiens, UniProt P11308 1-479); settings: protein: recombinant; tags: N-terminal GST; dsDNA, one strand shown
T4 sequence: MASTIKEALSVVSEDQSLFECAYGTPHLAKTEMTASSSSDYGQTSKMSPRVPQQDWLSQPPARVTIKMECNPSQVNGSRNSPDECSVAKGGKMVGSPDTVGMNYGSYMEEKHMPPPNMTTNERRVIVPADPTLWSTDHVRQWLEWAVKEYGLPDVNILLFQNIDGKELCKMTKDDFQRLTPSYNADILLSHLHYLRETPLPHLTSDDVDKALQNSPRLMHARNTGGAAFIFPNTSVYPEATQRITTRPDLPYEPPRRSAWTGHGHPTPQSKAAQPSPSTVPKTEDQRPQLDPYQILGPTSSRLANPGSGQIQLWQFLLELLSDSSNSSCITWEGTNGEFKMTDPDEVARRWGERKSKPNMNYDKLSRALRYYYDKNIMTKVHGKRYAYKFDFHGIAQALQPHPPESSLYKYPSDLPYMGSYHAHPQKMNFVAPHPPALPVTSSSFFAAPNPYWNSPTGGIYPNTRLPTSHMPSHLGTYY
Method in brief: as §1

ELF1 = ELF1 (Homo sapiens, UniProt P32519 1-619); settings: protein: recombinant; tags: N-terminal GST; dsDNA, one strand shown
Method in brief: as §1

EHF = biological target: T5, EHF (Homo sapiens, UniProt Q9NZC4 1-300); settings: protein: recombinant; tags: N-terminal GST; dsDNA, one strand shown
T5 sequence: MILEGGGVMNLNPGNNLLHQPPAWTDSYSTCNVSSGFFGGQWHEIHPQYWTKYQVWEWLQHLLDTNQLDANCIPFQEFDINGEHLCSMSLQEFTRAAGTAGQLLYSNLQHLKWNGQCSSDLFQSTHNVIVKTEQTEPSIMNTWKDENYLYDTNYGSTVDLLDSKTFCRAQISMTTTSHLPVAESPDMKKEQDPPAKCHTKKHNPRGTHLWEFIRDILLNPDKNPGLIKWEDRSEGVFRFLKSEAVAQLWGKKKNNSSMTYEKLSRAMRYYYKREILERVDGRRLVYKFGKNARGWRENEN
Method in brief: as §1

SPI1 = SPI1 (Homo sapiens, UniProt P17947 1-270); settings: protein: recombinant; tags: N-terminal GST; dsDNA, one strand shown
Method in brief: as §1

SPIB = SPIB (Homo sapiens, UniProt Q01892 1-262); settings: protein: recombinant; tags: N-terminal GST; dsDNA, one strand shown
Method in brief: as §1

ELK3 = biological target: T6, ELK3 (Homo sapiens, UniProt P41970 1-407); settings: protein: recombinant; tags: N-terminal GST; dsDNA, one strand shown
T6 sequence: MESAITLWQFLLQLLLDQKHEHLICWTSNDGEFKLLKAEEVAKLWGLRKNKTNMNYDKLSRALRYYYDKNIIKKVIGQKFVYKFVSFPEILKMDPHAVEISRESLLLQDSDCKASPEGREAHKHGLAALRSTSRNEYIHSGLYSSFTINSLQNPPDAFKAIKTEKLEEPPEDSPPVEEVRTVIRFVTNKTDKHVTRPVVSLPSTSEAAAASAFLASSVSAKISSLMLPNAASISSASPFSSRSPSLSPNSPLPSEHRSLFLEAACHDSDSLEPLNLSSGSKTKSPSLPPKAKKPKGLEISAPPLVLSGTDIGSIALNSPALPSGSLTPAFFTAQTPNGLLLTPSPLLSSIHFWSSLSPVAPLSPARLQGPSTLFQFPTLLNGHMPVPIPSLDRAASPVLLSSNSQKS
Method in brief: as §1

FEV = biological target: T7, FEV (Homo sapiens, UniProt Q99581 1-238); settings: protein: recombinant; tags: N-terminal GST; dsDNA, one strand shown
T7 sequence: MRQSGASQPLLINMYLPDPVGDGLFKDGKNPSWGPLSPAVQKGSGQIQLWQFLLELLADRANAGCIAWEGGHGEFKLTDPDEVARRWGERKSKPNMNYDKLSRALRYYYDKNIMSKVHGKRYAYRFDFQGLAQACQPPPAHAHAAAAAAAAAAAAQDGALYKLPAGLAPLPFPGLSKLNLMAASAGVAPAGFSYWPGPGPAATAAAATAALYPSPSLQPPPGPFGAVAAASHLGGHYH
Method in brief: as §1

ETV5 = ETV5 (Homo sapiens, UniProt P41161 1-510); settings: protein: recombinant; tags: N-terminal GST; dsDNA, one strand shown
Method in brief: as §1

HSF1 = HSF1 (Homo sapiens, UniProt Q00613 1-529); settings: protein: recombinant; tags: N-terminal GST; chain copies: 3; dsDNA, one strand shown
Method in brief: as §1

SPIC = biological target: T8, SPIC (Homo sapiens, UniProt Q8N5J4 1-248); settings: protein: recombinant; tags: N-terminal GST; dsDNA, one strand shown
T8 sequence: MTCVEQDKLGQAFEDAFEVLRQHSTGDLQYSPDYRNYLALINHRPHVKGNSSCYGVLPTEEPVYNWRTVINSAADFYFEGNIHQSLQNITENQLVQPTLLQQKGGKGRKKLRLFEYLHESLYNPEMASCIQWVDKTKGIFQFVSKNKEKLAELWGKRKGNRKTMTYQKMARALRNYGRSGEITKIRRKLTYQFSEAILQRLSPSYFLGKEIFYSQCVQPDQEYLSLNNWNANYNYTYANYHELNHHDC
Method in brief: as §1

ELF4 = ELF4 (Homo sapiens, UniProt Q99607 1-663); settings: protein: recombinant; tags: N-terminal GST; dsDNA, one strand shown
Method in brief: as §1

ELK4 = biological target: T9, ELK4 (Homo sapiens, UniProt P28324-2 1-405); settings: protein: recombinant; tags: N-terminal GST; dsDNA, one strand shown
T9 sequence: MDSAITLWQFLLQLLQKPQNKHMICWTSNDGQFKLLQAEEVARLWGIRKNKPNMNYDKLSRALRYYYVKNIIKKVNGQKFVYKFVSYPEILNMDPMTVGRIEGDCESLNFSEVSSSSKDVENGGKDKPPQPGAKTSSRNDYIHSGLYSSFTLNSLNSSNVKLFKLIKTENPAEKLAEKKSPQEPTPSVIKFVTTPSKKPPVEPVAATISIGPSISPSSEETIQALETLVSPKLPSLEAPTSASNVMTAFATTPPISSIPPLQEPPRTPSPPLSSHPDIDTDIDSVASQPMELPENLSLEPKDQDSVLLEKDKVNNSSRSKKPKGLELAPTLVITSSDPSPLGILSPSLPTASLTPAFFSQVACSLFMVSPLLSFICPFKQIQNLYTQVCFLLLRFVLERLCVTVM
Method in brief: as §1

ETV2 = biological target: T10, ETV2 (Homo sapiens, UniProt O00321 1-342); settings: protein: recombinant; tags: N-terminal GST; dsDNA, one strand shown
T10 sequence: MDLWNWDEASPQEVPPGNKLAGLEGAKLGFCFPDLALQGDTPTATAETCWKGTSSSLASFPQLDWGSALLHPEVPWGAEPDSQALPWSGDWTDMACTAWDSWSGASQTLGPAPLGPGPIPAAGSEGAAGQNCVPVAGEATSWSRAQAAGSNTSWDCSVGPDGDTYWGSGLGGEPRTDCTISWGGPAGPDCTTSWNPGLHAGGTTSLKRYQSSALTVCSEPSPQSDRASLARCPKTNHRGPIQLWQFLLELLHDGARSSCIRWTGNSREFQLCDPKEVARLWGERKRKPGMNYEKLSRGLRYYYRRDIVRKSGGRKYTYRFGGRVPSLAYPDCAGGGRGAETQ
Method in brief: as §1

ELF3 = biological target: T11, ELF3 (Homo sapiens, UniProt P78545 1-371); settings: protein: recombinant; tags: N-terminal GST; dsDNA, one strand shown
T11 sequence: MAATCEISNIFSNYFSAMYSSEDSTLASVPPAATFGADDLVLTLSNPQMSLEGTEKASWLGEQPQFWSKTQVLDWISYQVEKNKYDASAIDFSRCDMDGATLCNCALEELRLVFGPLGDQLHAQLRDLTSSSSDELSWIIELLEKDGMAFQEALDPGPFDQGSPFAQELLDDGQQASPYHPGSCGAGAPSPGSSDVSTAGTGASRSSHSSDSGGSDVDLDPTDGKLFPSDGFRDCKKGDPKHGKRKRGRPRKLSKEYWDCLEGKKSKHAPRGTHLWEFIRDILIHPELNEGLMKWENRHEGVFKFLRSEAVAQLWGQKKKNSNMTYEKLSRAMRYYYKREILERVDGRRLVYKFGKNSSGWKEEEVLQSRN
Method in brief: as §1

CRX = CRX (Homo sapiens, UniProt O43186 1-299); settings: protein: recombinant; tags: N-terminal GST; dsDNA, one strand shown
Method in brief: as §1

ETV1 = ETV1 (Homo sapiens, UniProt P50549 1-477); settings: protein: recombinant; tags: N-terminal GST; dsDNA, one strand shown
Method in brief: as §1

Chain of SPIB (Q01892 whole entry): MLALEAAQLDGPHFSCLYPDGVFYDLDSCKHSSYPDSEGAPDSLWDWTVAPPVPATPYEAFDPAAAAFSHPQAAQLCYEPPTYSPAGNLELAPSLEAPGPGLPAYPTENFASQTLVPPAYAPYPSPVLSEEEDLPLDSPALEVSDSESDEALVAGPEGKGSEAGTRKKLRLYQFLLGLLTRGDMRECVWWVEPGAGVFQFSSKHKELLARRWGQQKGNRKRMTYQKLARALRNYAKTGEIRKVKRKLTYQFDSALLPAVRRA
Chain of ELF4 (Q99607 whole entry): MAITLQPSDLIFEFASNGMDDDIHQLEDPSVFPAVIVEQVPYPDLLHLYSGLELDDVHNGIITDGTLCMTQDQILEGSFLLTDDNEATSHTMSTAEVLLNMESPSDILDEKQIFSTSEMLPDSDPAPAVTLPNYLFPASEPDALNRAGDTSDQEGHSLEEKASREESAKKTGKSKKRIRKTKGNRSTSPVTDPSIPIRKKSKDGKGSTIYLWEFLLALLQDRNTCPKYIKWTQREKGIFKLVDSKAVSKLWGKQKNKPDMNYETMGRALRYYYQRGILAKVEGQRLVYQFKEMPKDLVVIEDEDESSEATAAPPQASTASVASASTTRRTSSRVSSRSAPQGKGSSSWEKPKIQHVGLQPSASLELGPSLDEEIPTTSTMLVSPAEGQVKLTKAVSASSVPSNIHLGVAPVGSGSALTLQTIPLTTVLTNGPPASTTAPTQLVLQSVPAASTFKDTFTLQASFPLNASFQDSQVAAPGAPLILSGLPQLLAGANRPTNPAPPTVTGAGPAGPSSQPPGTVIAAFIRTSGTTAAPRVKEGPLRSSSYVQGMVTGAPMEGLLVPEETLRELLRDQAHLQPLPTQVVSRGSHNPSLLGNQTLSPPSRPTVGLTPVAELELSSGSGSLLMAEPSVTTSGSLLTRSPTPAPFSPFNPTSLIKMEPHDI
Chain of ETV5 (P41161 whole entry): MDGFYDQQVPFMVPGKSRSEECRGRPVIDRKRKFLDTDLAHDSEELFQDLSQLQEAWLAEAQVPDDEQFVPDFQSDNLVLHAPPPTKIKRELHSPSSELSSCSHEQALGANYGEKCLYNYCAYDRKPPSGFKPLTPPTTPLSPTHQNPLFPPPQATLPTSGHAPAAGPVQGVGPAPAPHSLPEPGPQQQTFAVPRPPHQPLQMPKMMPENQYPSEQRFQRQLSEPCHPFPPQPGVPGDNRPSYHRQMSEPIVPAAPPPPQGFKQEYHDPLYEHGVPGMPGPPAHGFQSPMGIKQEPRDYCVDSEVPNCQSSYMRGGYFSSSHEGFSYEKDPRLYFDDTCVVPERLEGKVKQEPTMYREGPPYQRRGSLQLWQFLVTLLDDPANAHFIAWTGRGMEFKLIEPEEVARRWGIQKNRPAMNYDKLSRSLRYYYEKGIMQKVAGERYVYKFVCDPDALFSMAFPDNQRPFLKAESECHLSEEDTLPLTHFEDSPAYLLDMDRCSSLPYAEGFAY
Chain of HSF1 (Q00613 whole entry): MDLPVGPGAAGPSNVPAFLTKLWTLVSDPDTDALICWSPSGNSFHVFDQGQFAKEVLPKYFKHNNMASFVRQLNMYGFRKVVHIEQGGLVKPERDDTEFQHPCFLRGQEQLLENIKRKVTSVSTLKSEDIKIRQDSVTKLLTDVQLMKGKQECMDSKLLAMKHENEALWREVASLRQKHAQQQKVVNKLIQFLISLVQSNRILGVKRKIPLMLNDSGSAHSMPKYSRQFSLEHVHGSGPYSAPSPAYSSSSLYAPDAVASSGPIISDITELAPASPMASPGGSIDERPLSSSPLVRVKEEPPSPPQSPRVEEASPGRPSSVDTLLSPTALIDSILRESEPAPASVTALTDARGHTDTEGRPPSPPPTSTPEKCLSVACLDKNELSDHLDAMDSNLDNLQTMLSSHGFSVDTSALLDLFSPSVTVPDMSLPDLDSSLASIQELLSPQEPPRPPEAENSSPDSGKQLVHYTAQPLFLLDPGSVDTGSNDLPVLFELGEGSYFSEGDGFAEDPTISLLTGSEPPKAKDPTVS
Chain of CRX (O43186 whole entry): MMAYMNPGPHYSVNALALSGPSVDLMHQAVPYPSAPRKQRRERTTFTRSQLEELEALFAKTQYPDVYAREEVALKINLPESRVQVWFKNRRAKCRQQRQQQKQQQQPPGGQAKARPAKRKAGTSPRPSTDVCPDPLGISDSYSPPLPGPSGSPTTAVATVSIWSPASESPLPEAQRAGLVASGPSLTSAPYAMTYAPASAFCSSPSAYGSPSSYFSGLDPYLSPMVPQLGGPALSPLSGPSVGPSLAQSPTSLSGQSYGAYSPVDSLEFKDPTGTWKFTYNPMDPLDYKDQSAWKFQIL
Chain of ELF1 (P32519 whole entry): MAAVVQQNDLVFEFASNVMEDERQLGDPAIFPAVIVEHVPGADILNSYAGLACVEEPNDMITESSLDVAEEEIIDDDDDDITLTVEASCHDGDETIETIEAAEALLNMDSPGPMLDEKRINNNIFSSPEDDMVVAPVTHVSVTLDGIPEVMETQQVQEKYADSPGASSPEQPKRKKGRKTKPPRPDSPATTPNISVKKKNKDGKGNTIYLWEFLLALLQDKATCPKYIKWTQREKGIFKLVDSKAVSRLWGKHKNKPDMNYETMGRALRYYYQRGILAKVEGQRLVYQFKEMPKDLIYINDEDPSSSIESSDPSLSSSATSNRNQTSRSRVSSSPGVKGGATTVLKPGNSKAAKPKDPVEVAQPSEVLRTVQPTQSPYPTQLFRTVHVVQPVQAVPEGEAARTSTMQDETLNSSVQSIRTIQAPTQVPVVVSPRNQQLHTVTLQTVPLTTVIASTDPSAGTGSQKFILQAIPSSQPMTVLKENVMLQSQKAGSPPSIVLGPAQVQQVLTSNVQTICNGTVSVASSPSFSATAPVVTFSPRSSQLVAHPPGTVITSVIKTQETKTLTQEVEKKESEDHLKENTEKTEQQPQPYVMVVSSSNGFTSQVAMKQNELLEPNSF
Chain of ETV1 (P50549 whole entry): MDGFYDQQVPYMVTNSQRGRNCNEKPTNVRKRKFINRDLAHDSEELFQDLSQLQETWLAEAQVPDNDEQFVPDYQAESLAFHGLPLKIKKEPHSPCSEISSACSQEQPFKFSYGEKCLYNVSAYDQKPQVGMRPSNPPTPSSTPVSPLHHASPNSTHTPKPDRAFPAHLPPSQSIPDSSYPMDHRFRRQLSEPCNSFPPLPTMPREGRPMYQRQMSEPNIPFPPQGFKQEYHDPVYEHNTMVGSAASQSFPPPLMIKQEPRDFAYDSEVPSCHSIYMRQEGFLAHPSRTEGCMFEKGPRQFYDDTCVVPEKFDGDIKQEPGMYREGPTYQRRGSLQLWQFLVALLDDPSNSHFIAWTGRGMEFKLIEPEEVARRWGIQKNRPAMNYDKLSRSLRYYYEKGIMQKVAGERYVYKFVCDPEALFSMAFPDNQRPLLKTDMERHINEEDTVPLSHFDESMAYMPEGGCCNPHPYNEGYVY

Sequence: CACATT
- binding signal (FLI1): 1.3 fold enrichment (6-mer frequency, TF over GST control)
- binding signal (ELK1): 1.16 fold enrichment (6-mer frequency, TF over GST control)
- binding signal (GABPA): 1.2 fold enrichment (6-mer frequency, TF over GST control)
- binding signal (ERG): 1.15 fold enrichment (6-mer frequency, TF over GST control)
- binding signal (ELF1): 1.21 fold enrichment (6-mer frequency, TF over GST control)
- binding signal (EHF): 1.23 fold enrichment (6-mer frequency, TF over GST control)
- binding signal (SPI1): 1.14 fold enrichment (6-mer frequency, TF over GST control)
- binding signal (SPIB): 1.12 fold enrichment (6-mer frequency, TF over GST control)
- binding signal (ELK3): 1.13 fold enrichment (6-mer frequency, TF over GST control)
- binding signal (FEV): 1.18 fold enrichment (6-mer frequency, TF over GST control)
- binding signal (ETV5): 1.19 fold enrichment (6-mer frequency, TF over GST control)
- binding signal (HSF1): 1.14 fold enrichment (6-mer frequency, TF over GST control)
- binding signal (SPIC): 1.26 fold enrichment (6-mer frequency, TF over GST control)
- binding signal (ELF4): 1.16 fold enrichment (6-mer frequency, TF over GST control)
- binding signal (ELK4): 1.13 fold enrichment (6-mer frequency, TF over GST control)
- binding signal (ETV2): 1.28 fold enrichment (6-mer frequency, TF over GST control)
- binding signal (ELF3): 1.43 fold enrichment (6-mer frequency, TF over GST control)
- binding signal (CRX): 1.06 fold enrichment (6-mer frequency, TF over GST control)
- binding signal (ETV1): 1.28 fold enrichment (6-mer frequency, TF over GST control)
